Assay outcomes: PubChem BioAssay, The Scripps Research Institute Molecular Screening Center
hgDAF-12 ag – agonists of H. glycines DAF-12 nuclear receptor | 370,000 tested, 1.8% active | AID 687014 | activation, % at 6.8 µM | HEK293 GAL4-hgDAF12 UAS-luciferase reporter, agonist luminescence; normalized to butyrate control;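 active = activation above a cutoff set at the mean of all screened compounds plus 3 SD, cut at about 10% in these data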;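 note: 0% = DMSO wells and 100% = sodium butyrate wells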
DAX1 inh-1 – inhibitors of DAX1 repression of SF-1 activated StAR promoter. inhibition, % at 6.8 µM. 370,000 tested, 1.1% active. AID 652010. HEK293T StAR-luciferase reporter, SF-1/DAX-1 repression relief;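 active = inhibition above the mean over all tested compounds plus 3 SD, cut at about 3.6% in these data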;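 note: 0% = DAX-1 cells with DMSO and 100% = cells lacking DAX-1 with DMSO; higher inhibition means more luminescence from relief of DAX-1 repression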
ssDAF12 agonist – activators of S. stercoralis DAF-12 nuclear receptor. HEK293 ssDAF-12/GRIP1 lit1-tk-luc reporter, luminescence; % of 3 µM dafachronic acid response. activation, % at 6.8 µM. 370,000 tested, 1% active. AID 652126;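 active = activation above the mean over all tested compounds plus 3 SD, cut at about 0.9% in these data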;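 note: 0% = DMSO-only wells and 100% = 3 µM delta7-dafachronic acid wells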
hcDAF12 agonist – activators of H. contortus DAF-12 nuclear receptor; HEK293 hcDAF-12 lit1-tk-luc reporter, luminescence; 0% DMSO, 100% Δ7-dafachronic acid; AID 652067; 370,000 tested, 1.4% active; activation, % at 6.8 µM;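 active = activation above the mean of all tested compounds plus 3 SD, cut at about 5.5% in these data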;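 note: 100% = response to 3 µM Δ7-dafachronic acid high control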
DAX1 inh-2 – NR0B1 (DAX1) inhibition; inhibition, % at 6.75 µM; 340,000 tested, 0.99% active; HEK293 Gal4-DAX1 luciferase reporter, luminescence; P51843;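 active = inhibition above the mean over all tested compounds plus 3 SD, cut at about 4.2% in these data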;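 note: 0% = DAX1-transfected cells with DMSO and 100% = empty-vector control cells with DMSO; inhibition shows as a rise in luminescence from relieved DAX1 repression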
AHR activator – activates the human aryl hydrocarbon receptor; P35869; AHR-responsive luciferase reporter cells, luminescence; activation, % at 5 µM; 320,000 tested, 2.5% active; in the data active = activation above about 47%;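 note: 0% = vehicle wells and 100% = reference agonist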
Numbers without * were called inactive; . = not tested or not shown. A selection: hits, their analogues and other compounds. The true share with any hit is near 5.7%.

SMILES | hgDAF-12 ag | DAX1 inh-1 | ssDAF12 agonist | hcDAF12 agonist | DAX1 inh-2 | AHR activator
Cc1nc2sc(C(c3ccco3)N3CCc4ccccc4C3)c(O)n2n1 (configuration not stated) | 0 | 0 | -2 | 0 | 1 | 51*
O=C(c1cccn2c(=O)c3ccccc3nc12)N1CCN(Cc2ccc3c(c2)OCO3)CC1 | -3 | -1 | -2 | -1 | 0 | 12
Oc1ccc(Br)cc1-c1cc(-c2ccc(Cl)cc2)n[nH]1 | 6 | 0 | 0 | 4 | 0 | 49*
CN1CCSc2ccc(C(=O)NCc3ccccc3F)cc21 | 6 | 1 | 0 | 1 | 0 | 78*
COc1ccc(-c2csc(-c3cc4ccccc4oc3=N)n2)cc1 | 5 | 0 | -1 | 2 | 0 | 50*
COc1cc2ncnc(NCc3ccc4c(c3)OCO4)c2cc1OC | -1 | 0 | -1 | -2 | 0 | 63*
O=C(O)c1ccc(C=NN=C2c3ccccc3-c3ccccc32)cc1 | 0 | -1 | -1 | 0 | 0 | .
C=CCn1c(SCc2nc3sc(C(=O)O)c(C)c3c(=O)[nH]2)nnc1-c1ccccc1 | -3 | -1 | -1 | 4 | -1 | 1
COc1ccccc1NC(=O)c1nc(S(=O)(=O)Cc2ccccc2)ncc1Cl | -1 | 2 | -1 | 1 | 0 | 60*
O=C(CCCCCNC(=O)c1ccccc1)N=Nc1c(O)[nH]c2c(Br)cc(Br)cc12 | . | . | . | . | . | 4
Cc1sc2ccccc2c1CNC[C@H]1O[C@@H](n2ccc(N)nc2=O)[C@H](O)[C@@H]1O | 0 | 1 | 0 | 0 | 1 | .
COc1ccc(CNC(=O)CN(c2cccc([N+](=O)[O-])c2)S(C)(=O)=O)cc1 | 13* | 0 | 0 | 1 | 0 | -1
CCOc1ccc(C2c3[nH]c4ccccc4c3CCN2C(=O)Cn2cncn2)cc1 (configuration not stated) | -1 | 0 | -1 | 0 | -1 | 68*
O=C(O)CN1C(=O)C2(OCCO2)c2cc(Br)ccc21 | 2 | 0 | -1 | -1 | 5.2* | 2
COC(=O)C[C@H]1C[C@@H]2c3cc(NC(=O)Nc4ccc(F)cc4)ccc3O[C@@H]2[C@@H](CO)O1 | 8 | 0 | -1 | 2 | 0 | .
COc1ccc2c(c1)CCC1C2=NN(/C(C)=C\C(C)=O)C1c1ccc(F)cc1 (configuration not stated) | 8 | 0 | 0 | 6.0* | -1 | 60*
C=CCn1cccc(C(=O)Nc2ccc(C)c(Cl)c2)c1=O | 5 | 1 | -1 | 0 | 0 | .
N#C/C(=C\c1ccccn1)c1nc2ccccc2s1 | 4 | 0 | 0 | 3 | 1 | 11
C=CCN1C(=O)c2ccc(C(=O)N(C)CC(=O)Nc3ccccc3Cl)cc2C1=O | 4 | 1 | -1 | -1 | 1 | 20
CC(=O)c1ccc(OCC(=O)Nc2cccc(C(=O)Nc3c(C)n(C)n(-c4ccccc4)c3=O)c2)cc1 | 0 | -1 | -1 | 0 | 0 | .
CCOc1ccc2nc(NS(=O)(=O)Cc3ccccc3)sc2c1 | 3 | -1 | 0 | 1 | 10* | 0
CCN1C(=O)CC(N2CCC(c3nc4ccccc4[nH]3)CC2)C1=O (configuration not stated) | -1 | 0 | -1 | -1 | 0 | 0
COc1ccc(N2CC(C(=O)NCCc3ccc(Cl)cc3)CC2=O)c(OC)c1 (configuration not stated) | 0 | 0 | -1 | -2 | -1 | 1
Cc1ccc(NC(=S)/N=C(\N)Nc2nc(C)c3ccccc3n2)cc1C | -1 | 0 | 0 | -4 | 0 | 48*
CC(=O)Nc1ccc(NC(=O)CNC(=O)COc2ccccc2)cc1 | 1 | -1 | -1 | -1 | 2 | 0
Oc1cc(-c2ccc(N3CCCCC3)nc2)cc2cccnc12 | . | . | . | . | 5.6* | 7
CCCC1(C(=O)OC)NC(c2ccc(OC)c(OC)c2)C2C(=O)N(c3ccc4c(c3)OCO4)C(=O)C21 (configuration not stated) | -1 | 0 | -1 | -2 | 1 | -5
COc1ccc(CC(=O)NCC(=O)N/N=C/c2sccc2C)cc1 | 1 | 0 | -1 | 6.4* | 0 | 10
CCOc1cc2[nH]c(=S)n(Cc3ccc(C)o3)c(=O)c2cc1OCC | -1 | 0 | -2 | -1 | 0 | 65*
O=C(Cn1cnc2ccccc21)Nc1ccc(C(=O)O)cc1 | 0 | 0 | -2 | -1 | 0 | 1
